In PubChem BioAssay AID623868 (Vanderbilt High Throughput Screening Facility, 2012):
The campaign covered roughly 2,100 compounds. About 760 (36%) were called active. These entries were drawn from the full list. Values without a mark were called inactive.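 How the source made its calls: active means thallium-flux fluorescence traces judged by eye to show enhanced or reduced glutamate response, manual score 1 or -1, so both directions (some results past the limit were not filed as active); inactive means the rest, including fluorescent or raised-baseline compounds.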

Assay: non-GIRK thallium flux modulation in mGlu8 cells, confirmation, counter-screen for GIRK activator project, cell-based, HEK-293 rmGlu8, no GIRK (AID 623868);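 further: extra codes mark interference with 3 for fluorescent and 4 for baseline rise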
Conditions: thallium flux fluorescence, at 10 µM, actives lie on both sides, codes: 1 enhancer, -1 blocker, 0 none, thallium stimulus containing EC20 glutamate

Row | SMILES | manual score
1 | CC12CCC(C(=O)N3CCCc4ccccc43)(CC1=O)C2(C)C (configuration not stated) | 0
2 | Cc1cccc(NC(=O)NC(=S)NC(=O)c2ccccc2)c1 | 1 (active)
3 | CC(=O)c1c(N2CCCC2)[nH]c(-c2ccccc2)nc1=S | 1 (active)
4 | Cc1ccc(N2C=Nc3ccc(C)c4nc(C)cc2c34)cc1 | -1 (active)
5 | CCN(CC)CCN1C(=O)c2oc3ccccc3c(=O)c2C1c1ccc(F)cc1 (configuration not stated) | 0
6 | O=C(COc1c(Br)cc(Br)c2cccnc12)N1CCc2ccccc2C1 | 1 (active)
7 | COc1ccc(-c2nnc(CSc3nc4ccccc4c(=O)n3C)o2)cc1OC | -1 (active)
8 | CC1=C(C)C(c2ccccc2)NC(=S)N1 (configuration not stated) | 0
9 | FC(F)(F)c1cccc(N2CCN(C(=S)NC3CCCCC3)CC2)c1 | 0
10 | CC(C)(C)S(=O)(=O)c1ccc(S(=O)(=O)C(C)(C)C)s1 | 0
11 | NC(=O)SCC(=O)Nc1ccc(Cl)cc1 | 0
12 | CCN1CCN(C(=O)c2ccc3c(=O)n(C4CCCC4)c(=S)[nH]c3c2)CC1 | 0
13 | O=C(NNC(=S)Nc1cccc(C(F)(F)F)c1)c1cccc(Cl)c1 | 0
14 | C=C(C)C1CC=C(C)/C(=N/NC(=O)c2ccc(NC(=O)CCC)cc2)C1 (configuration not stated) | 0
15 | COC(=O)[C@H](CC(C)C)NC(=O)Nc1ccc2c(c1)OCCO2 | 0
16 | CCC(=O)Nc1ccc2c(c1)ncn2-c1ccc(OC)cc1 | 0
17 | CCc1ccc2c(c1)c(N=NC1=NC(=O)CS1)c(O)n2C | 1 (active)
18 | CN(C)S(=O)(=O)c1cccc(NC(=S)Nc2ccc(Cl)cc2Cl)c1 | 1 (active)
19 | CCN(CC)C(=S)NC(=O)c1ccc(Cl)cc1Cl | 1 (active)
20 | O=C1N=C(c2ccccc2)S/C1=C\c1cccs1 | 3
21 | COc1cc(OC)cc(C(=O)NC(=S)N2CCN(c3ccc(C(F)(F)F)cc3[N+](=O)[O-])CC2)c1 | 1 (active)
22 | C/C(CC(C)(C)C1CCCCC1)=N\NC(N)=S | 0

Row | SMILES | manual score
23 | Cc1ccc(NC(=S)N/N=C/c2c(Cl)cccc2Cl)c(C)c1 | 1 (active)
24 | CC(C)Sc1nc2c(c(=O)[nH]1)C(c1cccs1)C1=C(CC(C)(C)CC1=O)N2 (configuration not stated) | -1 (active)
25 | O=C(CSc1c[nH]c2ccccc12)NCc1ccc2c(c1)OCO2 | 0
26 | CN(c1ccc(OCC(=O)OCC(=O)Nc2ccccc2F)cc1)S(=O)(=O)c1cccs1 | 0
27 | O=P(CCCCCCCCCP(=O)(c1ccccc1)c1ccccc1)(c1ccccc1)c1ccccc1 | -0.5
28 | CCC(C)NC(=O)CSc1nc2ccccc2c(=O)n1Cc1ccc(OC)cc1 (configuration not stated) | 1 (active)
29 | CCCCn1c(=O)nc2n(-c3ccccc3)c3ccccc3cc-2c1=O | 0
30 | Cn1cccc1-c1nc2ccc(NC(=O)c3cccs3)cc2[nH]1 | 0
31 | Cc1cc(C)nc(N(C#N)Cc2ccc(Br)cc2)n1 | 0
32 | COCCNCCOc1ccccc1-c1ccccc1 | 0
33 | COc1ccccc1NC(=O)c1ccc(S(=O)(=O)N2CCCC2)cc1 | 0
34 | Cn1cc(CCC(=O)NCc2ccc3c(c2)OCO3)c2ccccc21 | 0
35 | O=C(C1CCN(c2ncnc3c2sc2cccc(F)c23)CC1)N1CCOCC1 | -0.5
36 | Cc1ccc(C(C(=O)NC2CCCC2)N2CCCC(C)C2)cc1 (configuration not stated) | 0
37 | N/C(=N\OC(=O)Cc1ccccc1)c1ccc(Br)cc1 | 0
38 | CN1C=CC2=C(C#N)C(N)C(C#N)(C#N)C(c3ccccc3)C2C1 (configuration not stated) | 3
39 | NS(=O)(=O)c1ccc(CCNC2CC(=O)N(Cc3ccccc3)C2=O)cc1 (configuration not stated) | 0
40 | Cc1ccc(OCC(=O)N/N=C\c2ccc(-c3cccc(C(=O)O)c3)o2)c(C)c1 | 0
41 | OCCCN=c1cc(-c2ccccc2)oc2ccc(Cl)cc12 | -0.5
42 | COc1ccc(/C=C2\N=C(SC)NC2=O)cc1 | 1 (active)
43 | C=CCn1c(O)c(N=NC(=O)OC(C)(C)C)c2ccccc21 | 1 (active)
44 | CN(C)CCCN1C(=O)c2oc3ccccc3c(=O)c2C1c1cccs1 (configuration not stated) | 1 (active)

Row | SMILES | manual score
45 | CCc1c(C)c(C#N)c2nc3ccccc3n2c1NCc1ccco1 | -1 (active)
46 | Cc1ccc(NC(=S)N=Nc2c(O)n(C)c3ccc(S(=O)(=O)N4CCOCC4)cc23)cc1 | 1 (active)
47 | O=C(Nc1ccc2c(c1)OCCO2)NC12CC3CC(CC(C3)C1)C2 | 0
48 | COc1ccccc1C(=O)NC(=S)NNC(=O)c1sc2ccccc2c1Cl | 1 (active)
49 | O=C1OCCC1Sc1nc2cc(Cl)ccc2n1Cc1ccccc1 (configuration not stated) | 1 (active)
50 | CCOC(=O)C1=C(C)OC(N)=C(C#N)C1c1cncc(-c2ccc(F)cc2)c1 (configuration not stated) | 0
51 | O=C(NC(=S)Nc1ccc2c(c1)OCO2)c1ccccc1 | 1 (active)
52 | CC(NC(=O)COc1ccccc1)C(=O)NC1=NCCS1 (configuration not stated) | 0
53 | CCOC(=O)C1=NNC(C(=O)c2ccc(OC)cc2)C1c1ccccc1 (configuration not stated) | 0
54 | Cc1ccc(NCC(=O)Nc2cccc(S(=O)(=O)N(C)C)c2)c(Cl)c1 | 0
55 | S=c1[nH]nc(COc2ccccc2)n1C1CCCCC1 | 1 (active)
56 | O=C(NC(=S)N1CCCc2ccccc21)c1ccc(Cl)cc1 | 1 (active)
57 | CCC(C)(C)n1nnnc1C(c1ccccn1)N1CCCCC1 (configuration not stated) | 0
58 | S=C(NN=C1CCCCCC1)Nc1ccc(Cl)cc1 | 1 (active)
59 | CC(/C=C\c1cccnc1)=C/C(=O)O | 0
60 | COc1cccc(NC(=O)Cn2cc(C#N)c3ccccc32)c1 | 0
61 | CN(C)S(=O)(=O)c1cc(NC(=O)COC(=O)c2ccc3c(c2)OCO3)ccc1Cl | 0
62 | CCCCN(CCCC)c1nc2ccccc2nc1C(C#N)C(=O)NCCCOC (configuration not stated) | 3
63 | C/C(=N/NC(=O)c1cc(Cl)ccc1O)C12CC3CC(CC(C3)C1)C2 | 0
64 | Cc1ccc(-c2nnn(CC(=O)NC3CC4CCC3C4)n2)cc1 (configuration not stated) | 0
65 | Cc1ccccc1Cn1c(=N)n(CC(O)c2ccco2)c2ccccc21 (configuration not stated) | 0
66 | N#CC(c1cccc(Cl)c1)c1ccc2c(C(F)(F)F)cc(C(F)(F)F)nc2n1 (configuration not stated) | 0

Row | SMILES | manual score
67 | CCCCCCCCCn1c2c(c(=N)c3c1CCC3)CCC2 | 0
68 | COCCn1c(CN(Cc2ccccc2)Cc2ccccc2)nc2c1c(=O)n(C)c(=O)n2C | 0
69 | O=C(O)c1cccc(Nc2nc(N3CCOCC3)nc(N3CCOCC3)n2)c1 | -1 (active)
70 | CCN(CC(=O)c1c(N)n(C)c(=O)n(C)c1=O)c1cccc2ccccc12 | 0
71 | Cc1ccc(CSc2nc3ccncc3[nH]2)cc1 | 0
72 | CCCCN(C)CC(O)Cn1cc(/C=C/C(=O)c2cccs2)c2ccccc21 (configuration not stated) | 3
73 | C=CCn1c(=S)[nH]c2ccc(Br)cc2c1=O | 1 (active)
74 | CC(/C=N/n1c(-c2ccc(Cl)cc2)n[nH]c1=S)=C\c1ccco1 | 1 (active)
75 | O=c1c(O)c(-c2cccs2)oc2ccccc12 | 3
76 | CC(C)NC(=O)c1nc2ccccc2s1 | 0
77 | Cc1cccn2c(=O)c3cc(C#N)c(=NC(=O)c4cccnc4)n(CC4CCCO4)c3nc12 (configuration not stated) | 3
78 | CC(C)(C)c1ccc(SCC(N)=O)cc1 | 0
79 | CC1CN(S(=O)(=O)c2ccc(C(=O)Nc3nnc(-c4ccc5c(c4)CCCC5)o3)cc2)CC(C)O1 (configuration not stated) | 1 (active)
80 | CCCCn1c(SCC(=O)Nc2ccc(OC)cc2)nc2ccc(N3CCOCC3)cc2c1=O | 0
81 | NC(=O)COc1ccc(C2c3c(oc4ccccc4c3=O)C(=O)N2CC2CCCO2)cc1 (configuration not stated) | 0
82 | COc1ccccc1N(C)S(=O)(=O)c1ccc(C(=O)N(CC(N)=O)C(C)C)cc1 | 0
83 | Cc1ccc(N2CC(C(=O)N/N=C/c3sccc3C)CC2=O)cc1 (configuration not stated) | 0
84 | CCOC(=O)c1c(-c2ccc(C)o2)csc1NC(=S)NC(=O)N(C)C | 1 (active)
85 | COc1ccc(N2CCN(c3nc4c(c(=O)n(C)c(=O)n4C)n3Cc3ccccc3)CC2)cc1 | 0
86 | CCCCn1c(=S)[nH]c2c(oc3ccc(Cl)cc32)c1=O | 1 (active)
87 | S=C1Nc2ccccc2Sc2ccc(Cl)cc21 | 0
88 | Cc1ccc(C(=O)c2ccc(N3CCOCC3)c(F)c2)cc1 | 0

Row | SMILES | manual score
89 | O=C(CSc1ccc(-c2ccco2)nn1)c1ccccc1 | 0
90 | Cc1ccc(-c2cnc(NC(=O)CCC(=O)N3CCCCC3)n2C)cc1 | 0
91 | O=C(c1cnn2c(C(F)(F)F)cc(-c3cccs3)nc12)N1CCN(Cc2ccccc2)CC1 | 0
92 | Cc1ccc(C)c(NC(=S)N=Nc2c(O)n(C)c3ccc(S(=O)(=O)N4CCOCC4)cc23)c1 | 1 (active)
93 | CCn1c(-c2ccc(-c3ccccc3)cc2)c[nH]c1=S | 0
94 | CCOC(=O)N1CCN(C(=O)c2oc3ccc(S(=O)(=O)N4CC(C)CC(C)C4)cc3c2C)CC1 (configuration not stated) | 0
95 | O=C(NN=C1c2ccccc2-c2ccccc21)c1cccc(Br)c1 | 1 (active)
96 | Oc1[nH]c2ccccc2c1N=NC(=S)NCCc1ccccc1 | 1 (active)
97 | CC1=NCCN1S(=O)(=O)c1cc(Cl)ccc1Cl | 0
98 | O=C(NNC(=O)c1sccc1-n1cccc1)c1cccc(Cl)c1 | 1 (active)
99 | O=C(NC(=S)NCCc1ccccc1)c1ccco1 | 1 (active)
100 | O=C(/C=C/c1ccccc1)c1cc(Br)ccc(=O)c1O | 1 (active)
101 | CCc1nnc(NS(=O)(=O)c2ccc(NC(=S)NC(=O)c3ccccc3)cc2)s1 | 0
102 | Cc1ccc(OC(=S)Nc2ccccc2)c(C)c1 | 0
103 | CSCSC1=C(C#N)C(c2ccc(Cl)cc2)C(C(C)=O)=C(C)N1 (configuration not stated) | 0
104 | O=C(/C=C/c1ccccc1)C1C(=O)c2ccccc2C1=O | 1 (active)
105 | CCOC(=O)c1cccc(-n2c(C)cc(C=O)c2C)c1 | 0
106 | O=C(/C=C/c1ccccc1)NC(NC(=S)Nc1cccc(Cl)c1)C(Cl)(Cl)Cl (configuration not stated) | 0
107 | CN(Cc1ccccc1)C(=S)NC(=O)c1ccc(-c2ccccc2)cc1 | 1 (active)
